SKN-1 block: C. elegans SKN-1 inhibition | C. elegans VP596 Pgst-4::GFP/RFP ratio, acrylamide-induced, 24 h | inhibition, % at 21.8 µM | 0.49% of 360,000 active | AID 624304;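 active = interference check ratio from 0.5 to 1.5 plus GFP to RFP signal ratio inhibition reaching or exceeding a fixed threshold, cut at about 30% in these data, passing the limit was not always enough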
GRIN3A LBD mod: NR3A (human) ligand-binding domain modulation. NR3A LBD differential scanning fluorimetry, Tm shift; 0% = protein alone, 100% = glycine-bound protein. Tm shift relative to glycine control, % at 25 µM. 2.5% of 340,000 active. AID 1259313;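 active = melting temperature shift of at least 10% of the positive control shift, at one fixed dose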
esBAF inh: inhibitors of esBAF chromatin remodeling in mouse ES cells; Bmi1-luciferase knock-in reporter, 24 h; 100% = twice the neutral-well signal; reporter increase, % at 12.5 µM; 2% of 350,000 active; in the data active = activation above about 40%;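 also: 0% = median of the plate's neutral control wells and 100% = double that signal; a rise in the Bmi1 reporter signal indicates esBAF inhibition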
NadD inh: blocks S. aureus nicotinate mononucleotide adenylyltransferase; purified NadD enzyme, colorimetric absorbance read-out; inhibition, % at 20 µM; 0.78% of 360,000 active; AID 602399; in the data active = inhibition above about 26%
SMARCA2 act: SMARCA2 function activation, primary screen. MG213 cells, MMTV-luciferase reporter, dexamethasone, overnight. activation, % at 9.1 µM. 1% of 370,000 active; in the data active = activation above about 7.8%;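 also: 0% = vehicle wells and 100% = reference activator wells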
Vif imaging: blocks HIV Vif function | HEK293T cells, Vif self-association by quenched fluorescence, imaging, 24 h | inhibition, % at 7.49 µM | 0.35% of 340,000 active | AID 602346; in the data active = inhibition above about 50%, passing the limit was not always enough
* = called active by the depositor; · = not tested or not shown. Only some compounds are listed: those with a hit (about 5.2% of all), similar ones and a draw of the others.

SMILES	SKN-1 block	GRIN3A LBD mod	esBAF inh	NadD inh	SMARCA2 act	Vif imaging
Cc1nc2c(sc(=S)n2Cc2ccco2)c(=O)n1CC(=O)Nc1ccc(F)cc1	4	14*	3	7	0	-2
COc1cccc(-c2csc(N3CCN(C(=S)NCC(C)C)CC3)n2)c1	-8	2	1	-3	-3	-11
Cc1cccc(NC(=O)c2cnn(-c3ccccc3)c2C)c1C	3	1	63*	-7	3	0
CCOC(=O)/C(=C\Nc1ccccc1C(F)(F)F)Sc1ncc(C(F)(F)F)cc1Cl	-16	0	·	-4	1	-3
COc1cc(/C=N/Nc2nc3ccccc3s2)cc([N+](=O)[O-])c1O	4	-5	·	10	-4	-1
Cc1cc(Cl)ccc1OC(C)C(=O)Nc1ccc(S(=O)(=O)N2CCOCC2)cc1 (centres undefined)	17	4	·	-2	1	-5
COc1cccc(-c2nc(-c3ccc(NC(=O)c4ccncc4)cc3)no2)c1	7	24*	20	4	-2	-8
O=C(NCC[C@@H]1CC[C@H](NC(=O)c2ccc3c(c2)OCO3)[C@@H](CO)O1)Nc1ccc(Cl)cc1	·	·	25	·	·	·
CCCC#Cc1cnc2c(c1)C(=O)N([C@@H](C)CO)C[C@H](C)[C@@H](CN(C)C(=O)c1ccccc1)O2	·	·	-1	·	·	·
CCCC(=O)Nc1ccc2c(c1)C(=O)N(C)[C@@H]1CC[C@H](CC(=O)NCCc3ccccc3)O[C@@H]1CO2	·	·	-1	·	·	·
c1cc2c3c(cccc3c1)NC1(CCCCC1)N2	2	6	-15	36*	-1	27
CC(=O)Nc1ccc(NC(=O)C2Cc3c(-c4cccc(F)c4)ccnc3O2)cc1 (centres undefined)	37*	·	-1	-2	-1	4
O=C(Nc1cc(S(=O)(=O)Nc2ccc(Cl)cc2)ccc1N1CCCCC1)c1ccc(F)cc1Cl	-9	21*	·	16	-5	-2
Cc1nc2cc(NC(=O)Nc3nccs3)ccc2n1C	11	1	-12	-3	3	·
C(=C\c1nc(-c2cccnc2)no1)/c1ccccc1	66*	-1	20	-2	4	5
COc1ccc(/C=C2\SC(=Nc3ccccc3OC)NC2=O)cc1	-17	-1	9	9	0	4
O=S(=O)(/C=C/C=C/S(=O)(=O)c1ccccc1)c1ccccc1	18	13*	·	3	-12	21
CC(=O)Nc1ccc(NC(=O)c2cc(-c3cc(C)cc(C)c3O)n[nH]2)cc1	-1	35*	22	-11	-3	-11
C[C@H](CO)N1C[C@H](C)[C@@H](CN(C)S(=O)(=O)c2ccc(Cl)cc2)Oc2c(NS(=O)(=O)c3cn(C)cn3)cccc2C1=O	·	·	3	·	·	·
Cc1cc(C(=O)CSc2ccc(F)cc2)cc(C)c1O	4	-7	56*	-13	4	13
CC(=O)c1ccc(NC(=O)c2ccc3nc(-c4ccco4)c(-c4ccco4)nc3c2)cc1	11	-8	-7	93*	·	-6
O=C(CSc1nc2nn(-c3ccccc3)c(=O)c-2c2n1CCCCC2)c1ccc(O)c(O)c1	-5	2	-11	57*	·	0
COc1ccc(S(=O)(=O)Nc2cccc3c2O[C@H](CN(C)Cc2ccc4c(c2)OCO4)[C@@H](C)CN([C@H](C)CO)C3=O)cc1	·	·	-2	·	·	·
COCC(=O)Nc1ccc2c(c1)C(=O)N(C)C[C@@H](OC)[C@H](C)CN(C(=O)CN1CCOCC1)[C@H](C)CO2	·	·	-1	·	·	·
CN1C(=O)c2cc(NC(=O)c3cc(F)cc(F)c3)ccc2OC[C@H]2O[C@H](CC(=O)O)CC[C@H]21	·	·	2	·	·	·
SMILES	SKN-1 block	GRIN3A LBD mod	esBAF inh	NadD inh	SMARCA2 act	Vif imaging
O=C(COC(=O)COc1ccc(Cl)cc1Br)NC1CCCC1	5	·	2	-5	-1	·
COc1cccc(CNC(=O)C[C@@H]2C=C[C@H](NS(=O)(=O)c3ccccc3OC)[C@@H](CO)O2)c1	·	·	0	·	·	·
CC(=O)N1CC2(CC(c3ccccc3F)=NO2)CN1c1ccc(Cl)cc1 (centres undefined)	7	·	55*	1	6	-4
CO[C@H](CN(C)S(=O)(=O)c1ccc(Cl)cc1)[C@H](C)CN(Cc1ccccc1Cl)[C@H](C)CO	·	·	-4	·	·	·
COCC(=O)N[C@H]1CC[C@H](CC(=O)NCc2ccccc2OC)O[C@@H]1CO	·	·	-1	·	·	·
Cc1nc2c3cc(Cl)ccc3n(CCN3CCCCC3)c2s1	14	2	51*	-8	7	·
C[C@@H]1CN([C@@H](C)CO)S(=O)(=O)c2ccc(C#CC3CC3)cc2O[C@H]1CN(C)CC1CCCC1	·	·	-5	·	·	·
CN(C)S(=O)(=O)c1ccc(N2CCCC2)c(C(=O)NCc2cccc(C(F)(F)F)c2)c1	47*	1	6	-4	-4	3
CC(C)CC(=O)N1CC=CC[C@@H](c2ccc(Cl)cc2)N(Cc2ccc(Cl)cc2)C(=O)[C@@H]1Cc1ccccc1	7	12*	-15	9	-1	-3
CO[C@@H]1CN(C)C(=O)c2cc(NS(=O)(=O)CC(F)(F)F)ccc2OC[C@@H](C)N(C(=O)c2ccc3c(c2)OCO3)C[C@@H]1C	·	·	-2	·	·	·
Cc1ccc(-c2cc(C(=O)Nc3ccc(S(=O)(=O)Nc4ncccn4)cc3)[nH]n2)c(O)c1C	-6	10*	10	18	3	-1
CCOC(=O)Cc1cc(-c2ccc(O)cc2)nc2ccc3ccccc3c12	-1	18*	·	3	-3	-10
CC(C)NC(=O)Nc1ccc2c(c1)CC(=O)N([C@H](C)CO)C[C@H](C)[C@@H](CN(C)C)O2	·	·	0	·	·	·
O=[N+]([O-])c1cccc(-c2nc(NCc3ccccc3)c3ccccc3n2)c1	22	339*	·	11	-3	-8
COc1ccc(C(C#N)=Cc2cc(OC)c(OC)c(OC)c2)cc1	·	·	·	·	0	·
NC(=S)N/N=C/c1ccc(C(F)(F)F)cc1	-2	19*	·	-1	1	-1
C[C@H](NC(=O)c1[nH]cnc1C(=O)Nc1ccc(Cl)cc1)c1ccccc1	5	24*	4	6	-1	1
O=C(c1ccccc1)c1ccc2nc(-c3ccc(NC(=O)c4ccccc4F)cc3)[nH]c2c1	21	18*	34	27	1	0
O=C(Nc1c(C(=O)O)[nH]c2ccc(F)cc12)c1cccc(C(F)(F)F)c1	4	12*	·	-1	3	2
C[C@H](O)C#Cc1ccc2c(c1)O[C@H](CN(C)C(=O)Cc1ccccn1)[C@@H](C)CN([C@@H](C)CO)S2(=O)=O	·	·	4	·	·	·
CO[C@H]1CN(C)C(=O)c2cc(NC(=O)c3nc4ccccc4s3)ccc2OC[C@H](C)N(Cc2cncnc2)C[C@H]1C	·	·	-13	·	·	·
Cc1cnc(NC(=O)c2sc3ccccc3c2Cl)s1	0	20*	·	7	4	-2
O=C(Cc1ccccc1)NCC(=O)OCC(=O)c1ccc(Cl)c([N+](=O)[O-])c1	7	12*	·	-3	-2	1

High-throughput results from PubChem BioAssay.
